# Reference: PubChem BioAssay AID1159580 (chemical genetic matrix, 2015)
# Screen size: about 5,500 compounds; about 2,000 (36%) were called active. Inconclusive results (about 18%) are left out. Some of the results follow. Values without a mark were called inactive. Rule as the data show it: active = normalized growth mostly below about 0.91 (no sharp cut-off); inconclusive = no clear call, values can overlap the other calls; inactive = mostly above about 0.92.
# Assay: chemical genetic growth profiling, strain panel (AID 1159580);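 also: tested at 20 µM; growth read once vehicle control cultures reached saturation at 30 °C; 1 = growth at the plate median or of vehicle wells; lower values mean less growth of the strain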
# Conditions: growth OD
smiles,measurement,setting,value
O=C1C=CC2=C3c4cc(O)c(O)cc4CC3(O)COC2=C1O (centres undefined),normalized growth,"S. cerevisiae deletion strains, locus YJR043C, strain POL32, active compounds read low",0.868
same,normalized growth,"S. cerevisiae deletion strains, locus YJR066W, strain TOR1, active compounds read low",0.953
same,normalized growth,"S. cerevisiae deletion strains, locus YJR075W, strain HOC1, active compounds read low",0.981
same,normalized growth,"S. cerevisiae deletion strains, locus YKL009W, strain mrt4, active compounds read low",1.16 [resistant] (active)
same,normalized growth,"S. cerevisiae deletion strains, locus YKL068W, active compounds read low",1.02
same,normalized growth,"S. cerevisiae deletion strains, locus YKL085W, strain MDH1 (second series), active compounds read low",1.02
same,normalized growth,"S. cerevisiae deletion strains, locus YKL085W, strain MDH1, active compounds read low",1.02
same,normalized growth,"S. cerevisiae deletion strains, locus YKL160W, strain elf1, active compounds read low",1.01
same,normalized growth,"S. cerevisiae deletion strains, locus YKL190W, strain CNB1, active compounds read low",0.908 (active)
same,normalized growth,"S. cerevisiae deletion strains, locus YKR001C, strain vps1, active compounds read low",1.06
same,normalized growth,"S. cerevisiae deletion strains, locus YKR026C, strain gcn3, active compounds read low",1.05
same,normalized growth,"S. cerevisiae deletion strains, locus YKR091W, strain srl3, active compounds read low",1.04
same,normalized growth,"S. cerevisiae deletion strains, locus YLL001W, strain dnm1, active compounds read low",1
same,normalized growth,"S. cerevisiae deletion strains, locus YLL026W, active compounds read low",1.02
same,normalized growth,"S. cerevisiae deletion strains, locus YLL041C, strain sdh2, active compounds read low",1.02
same,normalized growth,"S. cerevisiae deletion strains, locus YLR027C, strain aat2, active compounds read low",1.01
same,normalized growth,"S. cerevisiae deletion strains, locus YLR039C, strain RIC1, active compounds read low",0.848
same,normalized growth,"S. cerevisiae deletion strains, locus YLR058C, strain SHM2, active compounds read low",0.92
same,normalized growth,"S. cerevisiae deletion strains, locus YLR102C, strain apc9, active compounds read low",1.03
same,normalized growth,"S. cerevisiae deletion strains, locus YLR113W, strain HOG1, active compounds read low",1.06
same,normalized growth,"S. cerevisiae deletion strains, locus YLR221C, strain rsa3, active compounds read low",0.992
same,normalized growth,"S. cerevisiae deletion strains, locus YLR258W, strain gsy2, active compounds read low",0.996
same,normalized growth,"S. cerevisiae deletion strains, locus YLR262C, strain YPT6 (second series), active compounds read low",0.875
same,normalized growth,"S. cerevisiae deletion strains, locus YLR262C, strain YPT6, active compounds read low",0.931
same,normalized growth,"S. cerevisiae deletion strains, locus YLR268W, strain sec22, active compounds read low",1.01
same,normalized growth,"S. cerevisiae deletion strains, locus YLR320W, strain mms22, active compounds read low",1.04
same,normalized growth,"S. cerevisiae deletion strains, locus YLR330W, strain CHS5, active compounds read low",1.01
same,normalized growth,"S. cerevisiae deletion strains, locus YLR342W, strain FKS1 (second series), active compounds read low",0.86
same,normalized growth,"S. cerevisiae deletion strains, locus YLR342W, strain FKS1, active compounds read low",0.994
same,normalized growth,"S. cerevisiae deletion strains, locus YLR357W, strain rsc2, active compounds read low",0.88
same,normalized growth,"S. cerevisiae deletion strains, locus YLR370C, strain arc18, active compounds read low",0.977
same,normalized growth,"S. cerevisiae deletion strains, locus YLR371W, strain rom2, active compounds read low",0.96
same,normalized growth,"S. cerevisiae deletion strains, locus YLR384C, strain iki3, active compounds read low",1.02
same,normalized growth,"S. cerevisiae deletion strains, locus YLR418C, strain cdc73, active compounds read low",0.954
same,normalized growth,"S. cerevisiae deletion strains, locus YML016C, strain PPZ1, active compounds read low",0.938
same,normalized growth,"S. cerevisiae deletion strains, locus YML032C, strain rad52, active compounds read low",1.05
same,normalized growth,"S. cerevisiae deletion strains, locus YML120C, strain ndi1, active compounds read low",1.02
same,normalized growth,"S. cerevisiae deletion strains, locus YML124C, strain tub3, active compounds read low",1.03
same,normalized growth,"S. cerevisiae deletion strains, locus YMR058W, strain fet3, active compounds read low",0.611 (active)
same,normalized growth,"S. cerevisiae deletion strains, locus YMR078C, strain ctf18, active compounds read low",1.05
same,normalized growth,"S. cerevisiae deletion strains, locus YMR125W, strain sto1, active compounds read low",1.11
same,normalized growth,"S. cerevisiae deletion strains, locus YMR129W, active compounds read low",1.03
same,normalized growth,"S. cerevisiae deletion strains, locus YMR205C, strain PFK2, active compounds read low",1.05
same,normalized growth,"S. cerevisiae deletion strains, locus YMR223W, strain ubp8, active compounds read low",1.01
same,normalized growth,"S. cerevisiae deletion strains, locus YMR263W, strain SAP30, active compounds read low",0.965
same,normalized growth,"S. cerevisiae deletion strains, locus YMR307W, strain GAS1, active compounds read low",0.815
same,normalized growth,"S. cerevisiae deletion strains, locus YNL067W, strain RPL9B, active compounds read low",0.956
same,normalized growth,"S. cerevisiae deletion strains, locus YNL071W, strain lat1, active compounds read low",1.04
same,normalized growth,"S. cerevisiae deletion strains, locus YNL128W, strain TEP1, active compounds read low",0.845 (active)
same,normalized growth,"S. cerevisiae deletion strains, locus YNL183C, strain NPR1, active compounds read low",0.983
same,normalized growth,"S. cerevisiae deletion strains, locus YNL209W, strain ssb2, active compounds read low",0.831 (active)
same,normalized growth,"S. cerevisiae deletion strains, locus YNL233W, strain BNI4, active compounds read low",0.97
same,normalized growth,"S. cerevisiae deletion strains, locus YNL248C, strain rpa49, active compounds read low",1.03
same,normalized growth,"S. cerevisiae deletion strains, locus YNL250W, strain rad50, active compounds read low",1
same,normalized growth,"S. cerevisiae deletion strains, locus YNL271C, strain bni1, active compounds read low",1.01
same,normalized growth,"S. cerevisiae deletion strains, locus YNL298W, strain CLA4, active compounds read low",1.01
same,normalized growth,"S. cerevisiae deletion strains, locus YNL307C, strain MCK1, active compounds read low",1.02
same,normalized growth,"S. cerevisiae deletion strains, locus YNL322C, strain KRE1 (second series), active compounds read low",1.05
same,normalized growth,"S. cerevisiae deletion strains, locus YNR049C, strain mso1, active compounds read low",1.05
same,normalized growth,"S. cerevisiae deletion strains, locus YNR052C, strain pop2, active compounds read low",1.01
same,normalized growth,"S. cerevisiae deletion strains, locus YOL012C, strain htz1",0.462
same,normalized growth,"S. cerevisiae deletion strains, locus YOL147C, strain pex11, active compounds read low",1.03
same,normalized growth,"S. cerevisiae deletion strains, locus YOR001W, strain rrp6, active compounds read low",1.01
same,normalized growth,"S. cerevisiae deletion strains, locus YOR061W, strain CKA2, active compounds read low",0.977
same,normalized growth,"S. cerevisiae deletion strains, locus YOR069W, strain VPS5, active compounds read low",0.992
same,normalized growth,"S. cerevisiae deletion strains, locus YOR070C, strain gyp1, active compounds read low",0.969
same,normalized growth,"S. cerevisiae deletion strains, locus YOR080W, strain dia2, active compounds read low",1.04
same,normalized growth,"S. cerevisiae deletion strains, locus YOR083W, strain WHI5, active compounds read low",0.965
same,normalized growth,"S. cerevisiae deletion strains, locus YOR106W, strain vam3, active compounds read low",0.811 (active)
same,normalized growth,"S. cerevisiae deletion strains, locus YOR136W, strain idh2, active compounds read low",1.05
same,normalized growth,"S. cerevisiae deletion strains, locus YOR144C, strain elg1, active compounds read low",1.03
same,normalized growth,"S. cerevisiae deletion strains, locus YOR184W, strain ser1, active compounds read low",1.04
same,normalized growth,"S. cerevisiae deletion strains, locus YOR231W, strain MKK1, active compounds read low",1.02
same,normalized growth,"S. cerevisiae deletion strains, locus YOR265W, strain rbl2, active compounds read low",1.02
same,normalized growth,"S. cerevisiae deletion strains, locus YOR270C, strain vph1, active compounds read low",0.956
same,normalized growth,"S. cerevisiae deletion strains, locus YOR290C, strain snf2, active compounds read low",0.985
same,normalized growth,"S. cerevisiae deletion strains, locus YOR316C, strain cot1, active compounds read low",1.04
same,normalized growth,"S. cerevisiae deletion strains, locus YPL051W, strain arl3, active compounds read low",0.884 (active)
same,normalized growth,"S. cerevisiae deletion strains, locus YPL078C, strain atp4, active compounds read low",1.01
same,normalized growth,"S. cerevisiae deletion strains, locus YPL106C, strain sse1, active compounds read low",0.99
same,normalized growth,"S. cerevisiae deletion strains, locus YPL240C, strain hsp82, active compounds read low",1.03
same,normalized growth,"S. cerevisiae deletion strains, locus YPL241C, strain CIN2, active compounds read low",0.994
same,normalized growth,"S. cerevisiae deletion strains, locus YPL256C, strain CLN2, active compounds read low",1.05
same,normalized growth,"S. cerevisiae deletion strains, locus YPR119W, strain clb2, active compounds read low",1.02
same,normalized growth,"S. cerevisiae deletion strains, locus YPR141C, strain kar3, active compounds read low",1.01
same,normalized growth,"S. cerevisiae deletion strains, locus YPR163C, strain tif3, active compounds read low",1.02
same,normalized growth,"S. cerevisiae deletion strains, locus YPR167C, strain met16, active compounds read low",1.04
same,normalized growth,"S. cerevisiae deletion strains, strain wtn01, active compounds read low",1.03
same,normalized growth,"S. cerevisiae strains, strain wild type, active compounds read low",0.814 (active)
